# Measured values as given in PubChem BioAssay (NCATS).
# Records with an inconclusive call do not appear. Entries that show only a call come without a potency. Calls of active or inactive are those of the source. Unless noted, the call rests on the fitted dose curve; in most records, active means well fitted curve in the direction sought with a large enough effect; inconclusive means small, poorly fitted or top-dose-only effect, or another doubt; inactive means no such curve, though single readings can be large; an effect the other way counts as inactive or inconclusive.
# Key:
# [1] = biological target: Lysosomal acid glucosylceramidase (Homo sapiens) (UniProt P04062); assay: Glucocerebrosidase-p2 (AID 348; in the data active means potency below about 10 µM; further: potency means the concentration at half of the fitted maximal effect); details: purified GBA, blue fluorogenic substrate, 40 min
# Lysosomal acid glucosylceramidase (Homo sapiens), sequence (P04062 whole entry, looked up): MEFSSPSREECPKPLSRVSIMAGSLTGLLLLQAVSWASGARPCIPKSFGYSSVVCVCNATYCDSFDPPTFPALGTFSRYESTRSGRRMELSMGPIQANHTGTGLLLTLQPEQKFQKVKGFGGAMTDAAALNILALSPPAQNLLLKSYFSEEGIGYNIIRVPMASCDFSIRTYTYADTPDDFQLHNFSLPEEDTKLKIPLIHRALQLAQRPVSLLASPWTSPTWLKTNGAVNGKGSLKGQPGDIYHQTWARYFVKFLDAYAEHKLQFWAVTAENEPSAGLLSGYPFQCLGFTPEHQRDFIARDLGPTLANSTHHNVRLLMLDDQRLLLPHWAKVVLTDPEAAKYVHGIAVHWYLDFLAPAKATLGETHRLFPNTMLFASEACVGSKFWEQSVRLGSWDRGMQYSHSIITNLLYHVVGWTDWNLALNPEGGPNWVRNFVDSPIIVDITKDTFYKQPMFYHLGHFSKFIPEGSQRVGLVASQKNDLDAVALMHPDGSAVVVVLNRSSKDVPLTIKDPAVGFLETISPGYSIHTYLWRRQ
# How it was run: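 Compounds titrated from 0.6 nM upwards against 0.2 nM enzyme in pH 5.9 citric acid/KH2PO4, taurocholate, tween-20; blue fluorogenic substrate 80 uM, 40 min room temperature, stopped and read Ex 365/Em 440 for AC50.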
# [2] = biological target: Cytochrome P450 1A2 (Homo sapiens) (UniProt P05177); assay: p450-cyp1a2 (AID 410; calls by dose curve; further: potency means the concentration at half of the fitted maximal effect); details: recombinant CYP1A2, luciferin-ME demethylation, luminescence; series mostly up to 57 µM
# Cytochrome P450 1A2 (Homo sapiens), sequence (P05177 whole entry, looked up): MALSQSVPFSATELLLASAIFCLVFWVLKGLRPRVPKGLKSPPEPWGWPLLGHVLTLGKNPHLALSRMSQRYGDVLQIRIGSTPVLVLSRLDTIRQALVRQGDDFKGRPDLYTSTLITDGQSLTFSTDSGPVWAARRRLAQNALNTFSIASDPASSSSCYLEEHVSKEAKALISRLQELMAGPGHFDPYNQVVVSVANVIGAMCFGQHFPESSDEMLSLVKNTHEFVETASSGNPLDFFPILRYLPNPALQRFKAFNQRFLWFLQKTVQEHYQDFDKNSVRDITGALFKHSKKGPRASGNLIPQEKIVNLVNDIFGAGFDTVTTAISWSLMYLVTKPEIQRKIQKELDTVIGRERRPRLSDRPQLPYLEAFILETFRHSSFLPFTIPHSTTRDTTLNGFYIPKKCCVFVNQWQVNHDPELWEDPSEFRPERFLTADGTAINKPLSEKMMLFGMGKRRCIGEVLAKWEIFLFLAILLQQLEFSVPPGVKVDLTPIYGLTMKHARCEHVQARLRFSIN
# How it was run: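 20nM CYP1A2 with 100uM Luciferin-ME (at Km) in 100mM KPO4; compound preincubated 10 min, NADPH regeneration added, 60 min at room temperature. Luciferin quantified by luminescence after detection reagent; normalized to 57 uM furafylline.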
# [3] = biological target: Glucocorticoid receptor (Homo sapiens) (UniProt P04150); assay: GR-GFP Redistribution (AID 450;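 active means compounds whose dose series gives a full or clear partial fitted curve of increased nuclear translocation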; further: potency means the concentration at half of the fitted maximal effect); details: U2OS GR-GFP nuclear translocation, laser cytometry, 2 h
# Glucocorticoid receptor (Homo sapiens), sequence (P04150 whole entry, looked up, the tested form may be a part): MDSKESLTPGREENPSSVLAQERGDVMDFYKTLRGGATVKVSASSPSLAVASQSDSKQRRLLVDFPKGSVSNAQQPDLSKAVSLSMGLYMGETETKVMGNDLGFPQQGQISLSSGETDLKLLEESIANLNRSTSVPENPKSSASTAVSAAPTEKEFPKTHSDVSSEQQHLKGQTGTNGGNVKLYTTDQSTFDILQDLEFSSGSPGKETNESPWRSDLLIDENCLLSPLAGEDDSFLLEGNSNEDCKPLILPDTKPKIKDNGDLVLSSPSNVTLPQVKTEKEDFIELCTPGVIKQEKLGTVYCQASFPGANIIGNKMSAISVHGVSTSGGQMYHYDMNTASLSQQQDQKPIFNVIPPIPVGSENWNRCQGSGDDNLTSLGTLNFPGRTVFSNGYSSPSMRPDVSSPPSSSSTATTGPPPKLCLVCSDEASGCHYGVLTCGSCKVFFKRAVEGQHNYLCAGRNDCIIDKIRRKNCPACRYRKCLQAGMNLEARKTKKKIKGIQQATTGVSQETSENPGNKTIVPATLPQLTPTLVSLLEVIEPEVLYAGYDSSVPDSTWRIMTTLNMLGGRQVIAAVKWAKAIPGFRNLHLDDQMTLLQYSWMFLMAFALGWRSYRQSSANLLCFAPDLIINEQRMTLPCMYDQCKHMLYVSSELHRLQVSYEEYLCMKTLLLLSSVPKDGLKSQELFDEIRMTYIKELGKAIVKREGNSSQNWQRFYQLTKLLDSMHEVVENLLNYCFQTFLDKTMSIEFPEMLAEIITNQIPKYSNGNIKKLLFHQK
# [4] = biological target: Glucocorticoid receptor (Homo sapiens) (UniProt P04150); assay: GR-EFC Redistribution (AID 451; calls by dose curve; further: potency means the concentration at half of the fitted maximal effect); details: CHO-K1 GR-EFC translocation, beta-gal luminescence, 2 h
# How it was run: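 Translocation of GR-ED fusion to nuclear EA restores b-gal, read by luminescence after 1 h room-temperature detection. Engineered CHO-K1 biosensor cells, 1,000/well, exposed 2 h at 37 C to titrations up to 46 uM final.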
# [5] = biological target: Mitogen-activated protein kinase 10 (Mus musculus) (UniProt Q61831); assay: JNK3 AlphaScreen Assay (AID 530; active means well fitted curve in either direction with a large enough effect, not every such curve was filed as active;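 further: kinase came from lysate of stimulated human HepG2 cells; signal reports phosphorylation of biotinylated GST-cJun 1-79 at Ser73 with 10 µM ATP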); details: JNK3 lysate, c-Jun phosphorylation; series mostly up to 57.1 µM
# How it was run: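 Compound titrations were preincubated 15 minutes at room temperature with substrate, antibody and pre-activated JNK3-containing HepG2 lysate. Reactions were started with 10 uM ATP and stopped with EDTA-containing bead buffer for AlphaScreen detection.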
# [6] = biological target: Dual specificity protein kinase CLK4 (Homo sapiens) (UniProt Q9HAZ1); assay: qHTS Assay for Inhibitors of CDC-like Kinase 4 (Kinase-Glo Assay) (AID 1770); details: recombinant Clk4, Kinase-Glo ATP depletion luminescence; series mostly up to 66.7 µM; further: nearly all actives have a fitted effect of over 65% in size
# How it was run: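 Substrate mix (RS peptide 100 uM, ATP 1 uM) dispensed, compound pinned in, then Clk4 added to 25 nM final. Incubated 4.5 h at RT; Kinase-Glo reagent added, luminescence read after 5 min.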
# [7] = biological target: Dual specificity protein kinase CLK4 (Homo sapiens) (UniProt Q9HAZ1); assay: qHTS Assay for Inhibitors of CDC-like Kinase 4 (ADP-Glo Assay) (AID 1771); details: recombinant CLK4, ADP-Glo luminescence; series mostly up to 80 µM; further: nearly all actives have a fitted effect of over 70% in size
# How it was run: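 25 nM Clk4 with 100 uM RS repeat peptide and 1 uM ATP (final) in buffer with 2 mM MgCl2, 0.5 mM EGTA, 2.5 mM DTT, 0.01% Triton X-100; 1 h at room temperature; ADP-Glo luminescence for ADP formed.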
# [8] = biological target: Dual specificity protein kinase CLK4 (Homo sapiens) (UniProt Q9HAZ1); assay: qHTS Assay for Inhibitors of CDC-like Kinase 4 (ADP-FP Assay) (AID 1795); details: Transcreener ADP fluorescence polarization; series mostly up to 50 µM;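 further: recombinant human CLK4 phosphorylating RS repeat peptide at 1 µM ATP; nearly all actives have a fitted effect of over 60% in size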
# How it was run: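 Clk4 6.25 nM; RS peptide 100 uM; ATP 1 uM; 25 mM Tris pH 7.5, 10 mM MgCl2; 1 h reaction. ADP detected via antibody/orange tracer FP displacement; TG003 positive control.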
# [9] = biological target: Ubiquitin carboxyl-terminal hydrolase 1 (Homo sapiens) (UniProt O94782); assay: Inhibitors of USP1/UAF1: Pilot qHTS (AID 504865); details: purified USP1/UAF1, Ub-rhodamine cleavage fluorescence; series mostly up to 54.9 µM;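 further: rhodamine fluorescence freed from ubiquitin-rhodamine substrate followed over time; top concentration of the series differs between compounds; nearly all actives have a fitted effect of over 35% in size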
# Ubiquitin carboxyl-terminal hydrolase 1 (Homo sapiens), sequence (O94782 whole entry, looked up): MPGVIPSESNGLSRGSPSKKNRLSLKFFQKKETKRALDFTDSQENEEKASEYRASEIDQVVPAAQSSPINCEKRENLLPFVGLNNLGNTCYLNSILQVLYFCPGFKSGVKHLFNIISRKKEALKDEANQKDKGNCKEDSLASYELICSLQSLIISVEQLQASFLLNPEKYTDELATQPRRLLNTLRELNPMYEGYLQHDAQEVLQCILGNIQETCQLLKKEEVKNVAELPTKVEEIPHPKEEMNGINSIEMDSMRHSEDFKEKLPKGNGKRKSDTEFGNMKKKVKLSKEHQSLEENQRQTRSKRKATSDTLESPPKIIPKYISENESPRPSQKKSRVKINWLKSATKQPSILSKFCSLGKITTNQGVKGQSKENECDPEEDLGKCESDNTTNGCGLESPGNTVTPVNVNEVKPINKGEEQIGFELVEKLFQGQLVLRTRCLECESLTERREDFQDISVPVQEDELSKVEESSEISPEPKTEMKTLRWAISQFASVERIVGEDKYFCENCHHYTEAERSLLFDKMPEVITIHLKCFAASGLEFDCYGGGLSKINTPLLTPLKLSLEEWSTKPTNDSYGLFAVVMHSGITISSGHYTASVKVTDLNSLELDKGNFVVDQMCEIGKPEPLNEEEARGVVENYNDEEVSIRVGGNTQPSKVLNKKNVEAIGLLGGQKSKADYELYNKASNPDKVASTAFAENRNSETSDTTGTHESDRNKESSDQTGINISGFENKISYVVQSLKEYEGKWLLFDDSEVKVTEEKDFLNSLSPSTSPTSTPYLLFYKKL
# How it was run: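 In 50mM HEPES pH 7.8 containing 0.5mM EDTA, 1mM TCEP, 0.1 mg/ml BSA and 0.01% Tween-20, 1nM USP1/UAF1 is exposed to compound for 15 min, then Ub-Rho (150nM final) is added and fluorescence is read over time.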
# [10] = Primary qHTS for small molecule stabilizers of the endoplasmic reticulum resident proteome: Secreted ER Calcium Modulated Protein (SERCaMP) assay (AID 1508630); details: SH-SY5Y GLuc-SERCaMP (Gaussia luciferase released on ER calcium loss) secretion, thapsigargin, luminescence; series mostly up to 38.4 µM
# How it was run: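 GLuc-SERCaMP-expressing SH-SY5Y cells, pretreated 16 h with compound, are challenged with thapsigargin to empty ER calcium stores; after 4 h, coelenterazine is added directly to the medium and luminescence is imaged.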
# [11] = biological target: Rap guanine nucleotide exchange factor 3 (Homo sapiens) (UniProt O95398); assay: Confirmatory qHTS for antagonist of cAMP-regulated guanine nucleotide exchange factor 3 (EPAC1) (AID 1645880); details: EPAC1 Rap1B-BODIPY-GDP exchange, fluorescence; series mostly up to 115 µM; further: nearly all actives have a fitted effect of over 55% in size
# Rap guanine nucleotide exchange factor 3 (Homo sapiens), sequence (O95398 whole entry, looked up): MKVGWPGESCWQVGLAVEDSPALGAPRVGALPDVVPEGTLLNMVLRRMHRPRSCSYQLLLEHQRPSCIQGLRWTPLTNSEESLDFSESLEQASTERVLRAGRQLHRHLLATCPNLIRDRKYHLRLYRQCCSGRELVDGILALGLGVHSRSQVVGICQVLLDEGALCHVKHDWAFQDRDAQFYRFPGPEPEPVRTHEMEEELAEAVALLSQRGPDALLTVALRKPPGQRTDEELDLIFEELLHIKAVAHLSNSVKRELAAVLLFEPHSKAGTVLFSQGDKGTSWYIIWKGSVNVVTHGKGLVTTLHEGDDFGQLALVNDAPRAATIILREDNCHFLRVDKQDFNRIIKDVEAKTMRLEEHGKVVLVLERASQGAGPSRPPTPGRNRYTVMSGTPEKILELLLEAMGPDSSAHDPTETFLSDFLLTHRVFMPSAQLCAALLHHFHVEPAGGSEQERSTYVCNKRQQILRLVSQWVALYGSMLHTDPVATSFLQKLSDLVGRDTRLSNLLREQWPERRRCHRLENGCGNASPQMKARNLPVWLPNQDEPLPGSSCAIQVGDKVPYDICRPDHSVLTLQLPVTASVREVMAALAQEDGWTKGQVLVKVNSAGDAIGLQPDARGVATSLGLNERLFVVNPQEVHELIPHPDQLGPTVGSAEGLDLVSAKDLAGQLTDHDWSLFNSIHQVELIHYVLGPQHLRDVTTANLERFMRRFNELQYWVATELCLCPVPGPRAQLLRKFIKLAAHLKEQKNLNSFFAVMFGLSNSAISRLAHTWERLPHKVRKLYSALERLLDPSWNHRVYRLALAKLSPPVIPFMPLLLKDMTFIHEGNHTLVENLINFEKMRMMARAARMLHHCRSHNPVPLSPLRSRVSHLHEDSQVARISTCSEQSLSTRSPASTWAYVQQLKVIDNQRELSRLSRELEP
# How it was run: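 Nucleotide exchange uses 100 nM EPAC1, 250 nM RAP1B-BODIPY-GDP and 50 uM GDP, with compounds in a concentration-titration series. After 5 min at room temperature, fluorescence (480 nm ex/540 nm em) is read every 5 min for 30 min. Data are normalized to control ATA and DMSO.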
# [12] = biological target: Rap guanine nucleotide exchange factor 3 (Homo sapiens) (UniProt O95398); assay: Confirmatory qHTS for agonist of cAMP-regulated guanine nucleotide exchange factor 3 (EPAC1) (AID 1645881); details: EPAC1 Rap1B BODIPY-GDP exchange fluorescence; series mostly up to 154 µM;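 further: EPAC1 catalysed release of BODIPY-GDP from Rap1B seen as fluorescence loss; nearly all actives have a fitted effect of over 75% in size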
# [13] = biological target: Rap guanine nucleotide exchange factor 4 (Homo sapiens) (UniProt Q8WZA2); assay: Confirmatory qHTS for agonist of cAMP-regulated guanine nucleotide exchange factor 4 (EPAC2) (AID 1645884); details: EPAC2 GEF activity, Rap1B-BODIPY-GDP fluorescence; series mostly up to 154 µM;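 further: nucleotide exchange releases bodipy-GDP from Rap1 and this lowers its fluorescence; nearly all actives have a fitted effect of over 65% in size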
# [14] = biological target: Rap guanine nucleotide exchange factor 4 (Homo sapiens) (UniProt Q8WZA2); assay: Confirmatory qHTS for antagonist of cAMP-regulated guanine nucleotide exchange factor 4 (EPAC2) (AID 1645885); details: EPAC2 Rap1B-BODIPY-GDP exchange fluorescence, biochemical; series mostly up to 114 µM; further: nearly all actives have a fitted effect of over 25% in size
# [15] = AP1 Signaling Pathway (AID 357; active means well fitted curve in either direction with a large enough effect, not every such curve was filed as active); details: ME-180 AP-1-bla reporter, EGF-induced, beta-lactamase ratio, 5 h; at 7.69 µM (top of the series) unless noted
# How it was run: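 In this screen, ME-180 cells in Opti-MEM with 0.5% dialyzed FBS received EC50 EGF and compound titrations for 5 h. AP-1 reporter beta-lactamase was detected via CCF4 ratio, giving AC50 for positive and negative modulators.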
# [16] = NFAT Signaling Pathway (AID 444; active means well fitted curve in either direction with a large enough effect, not every such curve was filed as active;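 further: carbachol stimulus at about its EC50 of 1 µM final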); details: Jurkat NFAT-bla M1, carbachol, beta-lactamase ratio, 5 h; at 7.69 µM (top of the series) unless noted
# How it was run: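 Read-out: CCF4 FRET ratio (460 nm/530 nm) after 1 h RT dye loading, used for %activity and AC50 from titration series. Cells: Jurkat NFAT-β-lactamase/M1 line, treated with compound plus 1 uM carbachol for 5 h, 37 °C.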
# [17] = Stat Signaling Pathway (AID 446; active means well fitted curve in either direction with a large enough effect, not every such curve was filed as active;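 further: ME-180 cervical cancer cells given 40 pM IL-6 alongside compound; SIE-controlled beta-lactamase reporter measured as 460/530 nm FRET emission ratio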); details: ME-180 SIE beta-lactamase reporter, IL-6 stimulated, 5 h; at 7.69 µM (top of the series) unless noted
# How it was run: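 ME-180 SIE-bla cells; overnight plating; cpd + IL-6 40 pM, 5 h, 37 C; LiveBLAzer 2.5 h RT; 460/530 nm emission ratio. Normalized to 300 pM IL-6 and 125 nM JAK inhibitor controls.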
# [18] = biological target: 3',5'-cyclic-AMP phosphodiesterase 4B (Homo sapiens) (UniProt Q07343); assay: qHTS Assay for Inhibitors of PDE-IV (AID 607; active means well fitted activation curve with a large enough effect in the main read-out, with a control signal flat, not every such curve was filed as active); details: HEK293 ACTOne CNG channel cells, membrane potential fluorescence; series mostly up to 22.9 µM
# 3',5'-cyclic-AMP phosphodiesterase 4B (Homo sapiens), sequence (Q07343 whole entry, looked up): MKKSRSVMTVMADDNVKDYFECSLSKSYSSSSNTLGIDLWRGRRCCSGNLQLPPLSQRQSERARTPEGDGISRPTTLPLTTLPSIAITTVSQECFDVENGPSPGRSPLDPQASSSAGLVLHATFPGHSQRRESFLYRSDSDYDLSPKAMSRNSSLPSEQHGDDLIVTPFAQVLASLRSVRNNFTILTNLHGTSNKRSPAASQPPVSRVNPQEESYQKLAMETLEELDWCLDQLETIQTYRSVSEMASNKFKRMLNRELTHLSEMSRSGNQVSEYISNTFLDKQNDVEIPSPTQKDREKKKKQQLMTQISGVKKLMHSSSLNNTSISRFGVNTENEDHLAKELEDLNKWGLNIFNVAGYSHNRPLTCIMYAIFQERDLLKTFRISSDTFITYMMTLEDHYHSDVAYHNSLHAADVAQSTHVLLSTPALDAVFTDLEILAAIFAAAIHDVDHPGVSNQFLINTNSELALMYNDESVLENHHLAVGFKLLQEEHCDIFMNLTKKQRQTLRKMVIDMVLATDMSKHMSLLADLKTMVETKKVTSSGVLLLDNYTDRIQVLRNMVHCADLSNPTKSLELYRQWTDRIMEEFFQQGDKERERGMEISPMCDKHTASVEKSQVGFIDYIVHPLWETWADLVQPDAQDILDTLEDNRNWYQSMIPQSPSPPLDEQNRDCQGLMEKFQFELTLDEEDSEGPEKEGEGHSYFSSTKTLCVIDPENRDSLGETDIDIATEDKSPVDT
# How it was run: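 ACTOne HEK293 cells carry a modified cAMP-gated CNG channel and express endogenous PDE4; plated 1000 cells/well, compounds up to 22.9 uM final. Membrane-potential dye fluorescence (ex 535/em 590) was read; parental cells received 10 uM forskolin + 100 uM RO 20-1724.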
# [19] = biological target: Cytochrome P450 3A4 (Homo sapiens) (UniProt P08684); assay: qHTS Assay for Activators of Cytochrome P450 3A4 (AID 885); details: recombinant CYP3A4, Luciferin-PPXE luminescence, 60 min; series mostly up to 57.1 µM; further: nearly all actives have a fitted effect of over 65% in size; further: potency means the concentration at half of the fitted maximal effect
# Cytochrome P450 3A4 (Homo sapiens), sequence (P08684 whole entry, looked up): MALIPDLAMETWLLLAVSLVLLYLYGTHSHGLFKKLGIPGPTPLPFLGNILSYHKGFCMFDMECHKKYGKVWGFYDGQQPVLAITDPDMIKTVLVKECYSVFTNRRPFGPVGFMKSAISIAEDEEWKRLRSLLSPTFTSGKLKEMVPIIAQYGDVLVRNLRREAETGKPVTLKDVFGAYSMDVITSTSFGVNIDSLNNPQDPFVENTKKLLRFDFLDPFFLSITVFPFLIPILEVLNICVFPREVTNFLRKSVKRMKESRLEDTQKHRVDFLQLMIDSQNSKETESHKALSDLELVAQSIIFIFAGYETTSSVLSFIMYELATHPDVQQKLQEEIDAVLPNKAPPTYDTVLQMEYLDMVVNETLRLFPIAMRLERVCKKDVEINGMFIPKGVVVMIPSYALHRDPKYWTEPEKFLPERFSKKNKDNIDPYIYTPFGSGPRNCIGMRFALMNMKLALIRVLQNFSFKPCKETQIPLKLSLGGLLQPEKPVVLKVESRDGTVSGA
# How it was run: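 20nM CYP3A4 + 25uM Luciferin-PPXE (=KM), 200mM KPO4; cpd 10 min RT; NADPH regen, 60 min RT; stop w/ detection buffer, 20 min; luminescence. Normalized to 57 uM ketoconazole.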
# [20] = qHTS Assay for Lipid Storage Modulators (AID 1519; calls by dose curve); details: Drosophila S3 cells, BODIPY lipid droplet/cell ratio, laser cytometry, cells loaded with oleic acid; for activity change, negative = inhibition: at 57.5 µM (top of the series)
# How it was run: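 Cells seeded at 5,000 per well were treated with compounds over a concentration series and loaded with oleic acid (400 uM, as added). Lipid droplet fluorescence (488 nm excitation, 500-530 nm channel) was read by laser-scanning cytometry and normalized to 20 uM Triacsin C.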
# [21] = measured here: cell count channel max response
# [22] = measured here: lipid channel max response
compound,measurement,setting,value
COc1ccc(-n2c(=O)c(-c3ccc(Cl)cc3)nc3cnc(N(C)C)nc32)cc1,Potency,[1],> 11.4 µM (inactive)
same,Potency,[2],10 µM (active)
same,Potency,[3],> 9.22 µM (inactive)
same,Potency,[4],> 46 µM (inactive)
same,Potency,[5],inactive
same,Potency,[6],inactive
same,Potency,[7],inactive
same,Potency,[8],inactive
same,Potency,[9],inactive
same,outcome,[10],inactive
same,Potency,[11],inactive
same,Potency,[12],inactive
same,Potency,[13],inactive
same,Potency,[14],inactive
CN(C)c1ncc2nc(-c3ccc(F)cc3)c(=O)n(-c3ccccc3)c2n1,Potency,[1],> 11.4 µM (inactive)
same,"activity change, negative = inhibition",[15],-8.28% (inactive)
same,"activity change, negative = inhibition",[16],20.7% (inactive)
same,"activity, negative = inhibition",[17],28.3% (inactive)
same,Potency,[3],> 9.22 µM (inactive)
same,Potency,[4],> 46 µM (inactive)
same,Potency,[5],inactive
same,Potency,[6],inactive
same,Potency,[7],inactive
same,Potency,[8],inactive
same,Potency,[9],inactive
same,outcome,[10],inactive
same,Potency,[11],inactive
same,Potency,[12],inactive
same,Potency,[13],inactive
same,Potency,[14],inactive
COc1ccccc1CNc1nc(-c2ccc3c(c2)OCO3)nc2ccccc12,"activity change, negative = inhibition",[15],24.7% (inactive)
same,Potency,[2],0.631 µM (active)
same,"activity, negative = inhibition",[17],-8.69% (inactive)
same,Potency,[3],> 46 µM (inactive)
same,Potency,[4],> 46 µM (inactive)
same,Potency,[5],inactive
same,Potency,[18],inactive
same,Potency,[19],inactive
same,Potency,[6],inactive
same,outcome,[10],inactive
same,Potency,[11],inactive
same,Potency,[12],inactive
same,Potency,[13],inactive
same,Potency,[14],inactive
COc1cccc(Cn2c(=O)c(-c3ccc(F)cc3)nc3cnc(N4CCOCC4)nc32)c1,Potency,[1],> 11.4 µM (inactive)
same,Potency,[3],> 9.22 µM (inactive)
same,Potency,[4],> 46 µM (inactive)
same,Potency,[5],inactive
same,Potency,[18],inactive
same,Potency,[6],inactive
same,Potency,[7],inactive
same,Potency,[8],inactive
same,Potency,[9],inactive
same,outcome,[10],inactive
same,Potency,[11],inactive
same,Potency,[12],inactive
same,Potency,[13],inactive
same,Potency,[14],inactive
O=C(O)c1cc(=O)c2cccc(O)c2[nH]1,"activity change, negative = inhibition",[20],14.6% (inactive)
same,max response,[20]; [21],27.2%
same,max response,[20]; [22],50.3%
same,Potency,[9],inactive
same,outcome,[10],inactive
O=C(c1cnccn1)N1CCC2(CC1)CN(c1ccccn1)C2,Potency,[2],inactive
same,"activity change, negative = inhibition",[16],-1.72% (inactive)
same,"activity, negative = inhibition",[17],22.6% (inactive)
same,Potency,[4],> 46 µM (inactive)
same,Potency,[5],inactive
same,Potency,[18],inactive
same,Potency,[19],3.98 µM (active)
same,"activity change, negative = inhibition",[20],2.3% (inactive)
same,max response,[20]; [21],-1.81%
same,max response,[20]; [22],-0.0464%
same,outcome,[10],inactive
CS(=O)(=O)Nc1cccc(-c2ccc3ncnc(Nc4ccc(F)cc4)c3c2)c1,Potency,[2],0.794 µM (active)
same,"activity, negative = inhibition",[17],4.21% (inactive)
same,Potency,[4],> 46 µM (inactive)
same,Potency,[5],inactive
same,Potency,[19],inactive
same,"activity change, negative = inhibition",[20],2.96% (inactive)
same,max response,[20]; [21],-27.4%
same,max response,[20]; [22],-14.7%
same,outcome,[10],inactive
